Here are results for one compound from PubChem BioAssay AID1521 (The Scripps Research Institute Molecular Screening Center, 2009).

Structures are written as SMILES. The list shows a part of the results. Activity calls are given as the source filed them.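 How the source made its calls: active means mean inhibition above the hit cutoff derived in the earlier primary screen (cut at about 25% in these data); inactive means the rest.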

The assay can be described thus: reduced survival of JAK2V617F-driven Ba/F3 cells – cell-based, Ba/F3 EpoR-JAK2V617F, luminescence, triplicate, JAK2V617F inhibitor project, confirmation (AID 1521).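 Further: 0% = DMSO-treated cells and 100% = JAK inhibitor I control wells.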 The conditions noted are these: Ba/F3 EpoR-JAK2V617F viability, CellTiter-Glo luminescence; at 5.6 µM; stronger effect = higher value. For orientation: ATP-based viability assays read luminescence as a measure of living cells.

For `CN(C)CC1Oc2ccccc2OC1(O)c1ccccc1` (stereo unspecified), the inhibition (commonly the relative decrease from the control value, in per cent) is 98.7% (active).
